Results filed as inconclusive are left out. Unmarked numbers belong to inactive results. Activity calls are given as the source filed them. The call rests on the fitted dose curve; in most records, active means well fitted cell-killing curve with a large enough effect; inconclusive means small, poorly fitted or top-dose-only effect, or effect the other way; inactive means no such curve, though single readings can be large or run the other way.
How the values were obtained:
[1] = Quantitative High-Throughput drug screen in 47 multiple myeloma cell lines against the NCATS MIPE library collection: OPM1_PLB cell viability assay (AID 1918989); further: nearly all actives have a fitted effect of over 40% in size
How it was run: (§1)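 Readout: median RLU from CellTiter-Glo after 5 min at room temperature. Preceding step was 48 h drug treatment of 500 cells/well at 37 °C, 5% CO2, with DMSO-only and media-only control wells.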

[2] = Quantitative High-Throughput drug screen in 47 multiple myeloma cell lines against the NCATS MIPE library collection: SKMM1_PLB cell viability assay (AID 1919863); conditions: SKMM1 myeloma viability, CellTiter-Glo ATP, 48 h; viability: stronger effect = lower value; further: nearly all actives have a fitted effect of over 35% in size
How it was run: as §1

[3] = Quantitative High-Throughput drug screen in 47 multiple myeloma cell lines against the NCATS MIPE library collection: U266_ATCC cell viability assay (AID 1919864); further: nearly all actives have a fitted effect of over 35% in size
How it was run: as §1

[4] = Quantitative High-Throughput drug screen in 47 multiple myeloma cell lines against the NCATS MIPE library collection: XG6_PLB cell viability assay (AID 1919865); further: nearly all actives have a fitted effect of over 40% in size
How it was run: as §1

[5] = Quantitative High-Throughput drug screen in 47 multiple myeloma cell lines against the NCATS MIPE library collection: XG1_PLB cell viability assay (AID 1919866); further: nearly all actives have a fitted effect of over 35% in size
How it was run: as §1

[6] = Quantitative High-Throughput drug screen in 47 multiple myeloma cell lines against the NCATS MIPE library collection: VP6_DJ cell viability assay (AID 1919867); further: nearly all actives have a fitted effect of over 40% in size
How it was run: as §1

[7] = Quantitative High-Throughput drug screen in 47 multiple myeloma cell lines against the NCATS MIPE library collection: PCM6_Riken cell viability assay (AID 1919870); further: nearly all actives have a fitted effect of over 30% in size
How it was run: as §1

[8] = Quantitative High-Throughput drug screen in 47 multiple myeloma cell lines against the NCATS MIPE library collection: KMS11_JCRBsus cell viability assay (AID 1919873); further: nearly all actives have a fitted effect of over 50% in size
How it was run: as §1

[9] = Quantitative High-Throughput drug screen in 47 multiple myeloma cell lines against the NCATS MIPE library collection: KMS28BM_JCRB cell viability assay (AID 1919874); further: nearly all actives have a fitted effect of over 35% in size
How it was run: as §1

[10] = Quantitative High-Throughput drug screen in 47 multiple myeloma cell lines against the NCATS MIPE library collection: UTMC2_PLB cell viability assay (AID 1919868); conditions: CellTiter-Glo ATP luminescence, 48 h; viability (% of DMSO control): at 45.8 µM (top of the series); further: nearly all actives have a fitted effect of over 55% in size
How it was run: as §1

[11] = Quantitative High-Throughput drug screen in 47 multiple myeloma cell lines against the NCATS MIPE library collection: PE2_PLB cell viability assay (AID 1919869); further: nearly all actives have a fitted effect of over 35% in size
How it was run: as §1

[12] = Quantitative High-Throughput drug screen in 47 multiple myeloma cell lines against the NCATS MIPE library collection: RPMI8226_ATCC cell viability assay (AID 1919871); further: nearly all actives have a fitted effect of over 30% in size
How it was run: as §1

[13] = Quantitative High-Throughput drug screen in 47 multiple myeloma cell lines against the NCATS MIPE library collection: OPM2_DSMZ cell viability assay (AID 1919872); further: nearly all actives have a fitted effect of over 30% in size
How it was run: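 Myeloma cell lines, 500 cells per well, exposed to MIPE 4.0 library compounds for 48 h at 37C, 5% CO2. Viability from ATP by CellTiter-Glo luminescence; normalised to DMSO (100%) and media-only (0%) wells.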
Potency means the concentration at half of the fitted maximal effect.

SMILES | Potency [1] | Potency [2] | Potency [3] | Potency [4] | Potency [5] | Potency [6] | Potency [7] | Potency [8] | Potency [9] | Potency [10] | Potency [11] | Potency [12] | Potency [13] | viability [2] [%] | viability (% of DMSO control) [10]
O=C(O)c1ccc(-c2cc3cccnc3c(-c3ccc4nonc4c3)n2)cc1 | 20.9 µM (active) | 20.9 µM (active) | 20.9 µM (active) | 20.9 µM (active) | 20.9 µM (active) | 20.9 µM (active) | 29.6 µM (active) | 26.4 µM (active) | 26.4 µM (active) | – | – | – | – | – | –
Cc1ccc(C(=O)Nc2cccc(C(F)(F)F)c2)cc1Nc1nc(-c2cccnc2)nc2c1cnn2C | 8.33 µM (active) | 14.8 µM (active) | 8.33 µM (active) | 4.69 µM (active) | 10.5 µM (active) | – | 20.9 µM (active) | – | – | 11.8 µM (active) | 9.35 µM (active) | 18.7 µM (active) | 16.6 µM (active) | – | –
O=C1c2ccccc2-[n+]2ccc3c([nH]c4ccccc43)c21 | 0.935 µM (active) | 2.96 µM (active) | 2.35 µM (active) | 1.48 µM (active) | 1.05 µM (active) | 1.48 µM (active) | 0.59 µM (active) | 1.05 µM (active) | 1.32 µM (active) | 1.32 µM (active) | 1.87 µM (active) | 2.96 µM (active) | 2.64 µM (active) | – | –
CCC(=O)NC[C@H](Cc1ccc(OCCc2nc(-c3ccccc3)oc2C)cc1)NC(C)=CC(=O)c1ccc(C(F)(F)F)cc1 | inactive | 18.7 µM (active) | inactive | 16.6 µM (active) | 5.26 µM (active) | – | inactive | – | inactive | – | 11.8 µM (active) | 23.5 µM (active) | – | – | –
COc1ccc(-c2cc(=O)c3c(O)cc(O)cc3o2)cc1O | 7.43 µM (active) | – | 8.33 µM (active) | 2.35 µM (active) | 2.09 µM (active) | 4.18 µM (active) | 3.32 µM (active) | 26.4 µM (active) | inactive | 8.33 µM (active) | 6.62 µM (active) | inactive | inactive | 119 | –
CC(=Cc1ccccc1)C=C1SC(=S)N(CC(=O)O)C1=O | inactive | – | inactive | inactive | inactive | inactive | inactive | inactive | inactive | – | inactive | inactive | inactive | 123 | –
COc1cc2c(cc1OC)CN(CCc1ccc(NC(=O)c3cc(OC)c(OC)cc3NC(=O)c3cnc4ccccc4c3)cc1)CC2 | 14.8 µM (active) | – | 5.26 µM (active) | 18.7 µM (active) | 20.9 µM (active) | – | 18.7 µM (active) | – | – | – | 26.4 µM (active) | 0.418 µM (active) | inactive | 118 | –
c1ccc2c(Cc3c[nH]c4ccccc34)c[nH]c2c1 | 7.43 µM (active) | 18.7 µM (active) | 2.96 µM (active) | 0.662 µM (active) | – | 4.18 µM (active) | 4.69 µM (active) | 23.5 µM (active) | 18.7 µM (active) | inactive | 2.96 µM (active) | – | 26.4 µM (active) | – | –
C=C1C(=O)[C@@]23C(CC[C@@H]1[C@H]2O)[C@@]12CO[C@]3(O)[C@@H](O)[C@@H]1C(C)(C)CC[C@@H]2O (stereo not given in full) | 3.72 µM (active) | 13.2 µM (active) | 8.33 µM (active) | 1.48 µM (active) | 2.96 µM (active) | 2.96 µM (active) | 1.66 µM (active) | 2.96 µM (active) | 2.35 µM (active) | 8.33 µM (active) | 1.18 µM (active) | 11.8 µM (active) | 7.43 µM (active) | – | –
O=C1C(Cl)=C(NCCN2CCOCC2)C(=O)c2ncccc21 | 7.43 µM (active) | 4.18 µM (active) | 5.9 µM (active) | 7.43 µM (active) | – | 7.43 µM (active) | 8.33 µM (active) | 1.87 µM (active) | 3.32 µM (active) | 8.33 µM (active) | 2.35 µM (active) | 9.35 µM (active) | 7.43 µM (active) | – | –
CC(C)=CC[C@@H](O)C1=CC(=O)c2c(O)ccc(O)c2C1=O | 16.6 µM (active) | 1.05 µM (active) | 0.469 µM (active) | 0.469 µM (active) | – | 0.833 µM (active) | – | 1.18 µM (active) | 0.833 µM (active) | 13.2 µM (active) | 0.264 µM (active) | 1.87 µM (active) | 1.32 µM (active) | – | –
O=c1cc(-c2cccc3c2Sc2ccccc2S3)oc(N2CCOCC2)c1 | 26.4 µM (active) | 18.7 µM (active) | – | 18.7 µM (active) | 18.7 µM (active) | 14.8 µM (active) | 14.8 µM (active) | 20.9 µM (active) | – | – | 18.7 µM (active) | – | – | – | –
O=C(O)C=Cc1ccc(O)c(O)c1 | 16.6 µM (active) | 29.6 µM (active) | 14.8 µM (active) | – | – | – | inactive | – | inactive | inactive | 16.6 µM (active) | – | inactive | – | –
Cn1c(N2CCCCS2(=O)=O)nc(C(=O)NCc2ccc(F)cc2)c(O)c1=O | inactive | – | – | inactive | inactive | inactive | inactive | – | – | – | inactive | inactive | inactive | 112 | 149% (active)
Clc1cc(Cl)cc(CNc2ncncc2-c2ccc3c(c2)OCO3)c1 | 20.9 µM (active) | 16.6 µM (active) | inactive | – | – | – | – | 16.6 µM (active) | – | – | 20.9 µM (active) | – | – | – | –
CCOC(=O)C1=C(N)Oc2ccc(Br)cc2C1C(C#N)C(=O)OCC (stereo not given) | 23.5 µM (active) | 20.9 µM (active) | – | 18.7 µM (active) | 16.6 µM (active) | 16.6 µM (active) | 16.6 µM (active) | 23.5 µM (active) | 20.9 µM (active) | 18.7 µM (active) | 20.9 µM (active) | 26.4 µM (active) | – | – | –
CC(C)(Cc1ccc2ccccc2c1)NC[C@@H](O)COc1cccc(Cl)c1C#N | 6.62 µM (active) | – | inactive | inactive | – | – | inactive | inactive | inactive | inactive | inactive | – | inactive | 126 | –
Oc1ccc(C2=Cc3ccc(O)cc3OC2)cc1 | 1.48 µM (active) | 11.8 µM (active) | 5.9 µM (active) | 1.32 µM (active) | – | – | – | – | – | – | 9.35 µM (active) | – | – | – | –
NC(CO)(CO)CCc1ccc(Sc2cccc(OCc3ccccc3)c2)cc1Cl | 6.62 µM (active) | 26.4 µM (active) | – | 20.9 µM (active) | 16.6 µM (active) | 8.33 µM (active) | 14.8 µM (active) | 7.43 µM (active) | 11.8 µM (active) | 16.6 µM (active) | 13.2 µM (active) | 23.5 µM (active) | 23.5 µM (active) | – | –
O=C(Nc1c(Cl)cncc1Cl)c1ccc(OC(F)F)c(OCC2CC2)c1 | inactive | – | inactive | – | 18.7 µM (active) | – | – | inactive | inactive | – | – | – | inactive | 111 | –
O=c1cc(-c2ccccc2)oc2cc(O)cc(O)c12 | inactive | – | inactive | – | – | – | 20.9 µM (active) | – | inactive | – | – | inactive | inactive | 139 | –
CCOc1ccc(Nc2nc(-c3c(C)nc4ccccn34)cs2)cc1 | 0.0066 µM (active) | 0.264 µM (active) | – | inactive | inactive | – | – | inactive | inactive | – | – | – | 0.0037 µM (active) | – | –
O=C(O)[C@H]1O[C@H](Oc2cc3oc(-c4ccccc4)cc(=O)c3c(O)c2O)[C@H](O)[C@@H](O)[C@H]1O | 18.7 µM (active) | 20.9 µM (active) | – | inactive | – | inactive | – | – | – | inactive | inactive | – | – | – | –
O=C1c2c(O)cc(O)cc2O[C@H](c2cc(O)c(O)c(O)c2)[C@H]1O | inactive | 20.9 µM (active) | 11.8 µM (active) | – | – | inactive | inactive | – | inactive | inactive | inactive | – | 18.7 µM (active) | – | –
CC1(C)CCC2=C(O1)c1ccccc1C(=O)C2=O | 20.9 µM (active) | 20.9 µM (active) | 20.9 µM (active) | – | 26.4 µM (active) | – | 20.9 µM (active) | 26.4 µM (active) | – | 20.9 µM (active) | 20.9 µM (active) | – | 16.6 µM (active) | – | –
CCOC1OC(=O)C[C@H]1NC(=O)[C@@H]1CCCN1C(=O)[C@@H](NC(=O)c1ccc(N)c(Cl)c1)C(C)(C)C (stereo not given in full) | inactive | – | – | inactive | inactive | – | inactive | inactive | inactive | – | inactive | – | inactive | 129 | –
CO[C@H]1C=CO[C@@]2(C)Oc3c(C)c(O)c4c(O)c(c5c(c4c3C2=O)NC2(CCN(CC(C)C)CC2)N=5)=NC(=O)C(C)=CC=C[C@H](C)[C@H](O)[C@@H](C)[C@@H](O)[C@@H](C)[C@H](OC(C)=O)[C@H]1C | inactive | – | inactive | – | 20.9 µM (active) | 16.6 µM (active) | – | inactive | inactive | inactive | inactive | 16.6 µM (active) | inactive | 99.2 | –
CC1(C)CCC[C@@]2(C)[C@@H]1CC[C@@]1(C)OC(=O)C[C@H]21 | inactive | 8.33 µM (active) | – | inactive | inactive | – | inactive | – | – | – | inactive | – | inactive | – | –
COC[C@@H](c1ccc(C(F)(F)F)cc1)N1CCN(C2(C)CCN(C(=O)c3c(C)ncnc3C)CC2)C[C@H]1C | inactive | – | 6.62 µM (active) | 16.6 µM (active) | – | 23.5 µM (active) | 20.9 µM (active) | inactive | inactive | – | – | inactive | – | 118 | –
COc1ccc(-n2c(C)c([N+](=O)[O-])c3ccc(O)cc32)cc1 | inactive | 4.18 µM (active) | inactive | inactive | – | – | – | – | – | inactive | 4.69 µM (active) | inactive | inactive | – | –

Source: PubChem BioAssay (NCATS)
